Among the data in PubChem BioAssay are composite z-score and z-score values, retold here.

Active and inactive are the calls of the source.

The test system of test [1] is Plasmodium falciparum Sir2 (PF13_0152, Sir2A). As to the kind of experiment: Plasmodium falciparum Sir2A binding compounds – biochemical, small-molecule microarray, 635 nm fluorescence, primary screen (AID 1098).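 Note: score merges spot fluorescence intensity with its signal-to-noise ratio.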 To be noted: fluorescence 635 nm, higher = more signal.
Test [2] in a line: probe aDKK1 binding to arrayed compounds – biochemical, biotinylated probe, 635/667 nm fluorescence, primary screen (AID 1099).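 Note: score merges 667nm spot fluorescence with signal to noise across triplicate slides; reference of the scale not given here.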 Particulars: small-molecule microarray, higher = more signal.
Test [3] in a line: probe aCHRDL2 binding to arrayed compounds – biochemical, biotinylated probe, 635/667 nm fluorescence, primary screen (AID 1100). Particulars: small-molecule microarray, higher = more signal.
Test [4] is described as follows: change in splice reporter luminescence, either direction, cell-based, HEK293, spliceosome inhibition project, primary screen (AID 1101).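 Note: HEK293 cells carrying a splicing-competent luciferase reporter gene; test concentration not given here.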 To be noted: HEK293 splicing luciferase reporter, 24 h, higher = more signal, called active from +8 up or from −8 down.
Test [5] addresses Fibroblast growth factor 10 (Homo sapiens) (UniProt O15520). As to the kind of experiment: compounds binding fibroblast growth factor 10 – biochemical, small-molecule microarray, 635 nm fluorescence, primary screen (AID 1102). Particulars: FGF10 binding, fluorescence 635 nm, higher = more signal.
The subject of test [6] is glycogen synthase kinase-3 (GSK3A per assay name; protocol says GSK3B). As to the kind of experiment: compounds binding glycogen synthase kinase-3 – biochemical, small-molecule microarray, 635 nm fluorescence, GSK3A, primary screen (AID 1103). Note: the record names both GSK3A and GSK3B. To be noted: fluorescence 635 nm, higher = more signal.
For test [7], the target named is Epidermal growth factor receptor (Homo sapiens) (UniProt P00533). As to the kind of experiment: compounds binding epidermal growth factor receptor – biochemical, small-molecule microarray, 635 nm fluorescence, primary screen (AID 1104).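 Note: score merges 667 nm emission intensity with spot signal to noise over triplicate slides.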 Particulars: EGFR binding, higher = more signal.
Test [8] deals with Follistatin-related protein 3 (Homo sapiens) (UniProt O95633). As to the kind of experiment: compounds binding follistatin-related protein 3 – biochemical, small-molecule microarray, 635 nm fluorescence, primary screen (AID 1105).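 Note: score merges emission near 667 nm and signal to noise per printed spot across three slides.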 To be noted: FSTL3 binding, higher = more signal.
Test [9] concerns the target Dickkopf-related protein 1 (Homo sapiens) (UniProt O94907). As to the kind of experiment: small molecules binding DKK1 protein – biochemical, small-molecule microarray, 635 nm fluorescence scan, primary screen (AID 1106).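 Note: score merges emission near 667 nm with signal to noise over three replicate slides.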 To be noted: higher = more signal.
Test [10] deals with Inhibin beta A chain (activin A). As to the kind of experiment: small molecules binding activin A – biochemical, small-molecule microarray, 635 nm fluorescence scan, primary screen (AID 1107).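 Note: mouse activin A protein probed at 4.33 µg/mL on printed slides; score merges bound-protein fluorescence near 667 nm with spot signal-to-noise.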 To be noted: INHBA, higher = more signal.

Follistatin-related protein 3 (Homo sapiens), sequence (O95633 whole entry, looked up): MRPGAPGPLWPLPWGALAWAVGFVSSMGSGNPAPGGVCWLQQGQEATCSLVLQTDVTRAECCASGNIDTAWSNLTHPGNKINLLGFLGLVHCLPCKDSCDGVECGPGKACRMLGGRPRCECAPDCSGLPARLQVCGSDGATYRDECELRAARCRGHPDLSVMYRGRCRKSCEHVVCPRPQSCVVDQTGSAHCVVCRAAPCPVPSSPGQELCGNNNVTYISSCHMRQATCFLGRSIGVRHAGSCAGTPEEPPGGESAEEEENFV
Dickkopf-related protein 1 (Homo sapiens), sequence (O94907 whole entry, looked up): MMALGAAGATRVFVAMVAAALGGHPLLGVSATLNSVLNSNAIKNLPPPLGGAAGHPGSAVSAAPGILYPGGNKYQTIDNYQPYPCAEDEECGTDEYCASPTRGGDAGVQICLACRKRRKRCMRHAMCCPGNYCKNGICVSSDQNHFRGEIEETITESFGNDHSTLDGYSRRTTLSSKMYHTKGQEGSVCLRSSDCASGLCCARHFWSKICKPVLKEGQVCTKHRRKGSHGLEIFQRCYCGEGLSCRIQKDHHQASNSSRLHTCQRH
Fibroblast growth factor 10 (Homo sapiens), sequence (O15520 whole entry, looked up): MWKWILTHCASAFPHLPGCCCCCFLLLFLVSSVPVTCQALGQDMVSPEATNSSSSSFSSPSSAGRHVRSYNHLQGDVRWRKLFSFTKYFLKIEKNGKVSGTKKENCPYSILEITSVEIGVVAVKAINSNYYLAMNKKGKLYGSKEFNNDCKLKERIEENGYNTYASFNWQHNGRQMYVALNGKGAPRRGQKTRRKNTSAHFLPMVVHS
Epidermal growth factor receptor (Homo sapiens), sequence (P00533 whole entry, looked up): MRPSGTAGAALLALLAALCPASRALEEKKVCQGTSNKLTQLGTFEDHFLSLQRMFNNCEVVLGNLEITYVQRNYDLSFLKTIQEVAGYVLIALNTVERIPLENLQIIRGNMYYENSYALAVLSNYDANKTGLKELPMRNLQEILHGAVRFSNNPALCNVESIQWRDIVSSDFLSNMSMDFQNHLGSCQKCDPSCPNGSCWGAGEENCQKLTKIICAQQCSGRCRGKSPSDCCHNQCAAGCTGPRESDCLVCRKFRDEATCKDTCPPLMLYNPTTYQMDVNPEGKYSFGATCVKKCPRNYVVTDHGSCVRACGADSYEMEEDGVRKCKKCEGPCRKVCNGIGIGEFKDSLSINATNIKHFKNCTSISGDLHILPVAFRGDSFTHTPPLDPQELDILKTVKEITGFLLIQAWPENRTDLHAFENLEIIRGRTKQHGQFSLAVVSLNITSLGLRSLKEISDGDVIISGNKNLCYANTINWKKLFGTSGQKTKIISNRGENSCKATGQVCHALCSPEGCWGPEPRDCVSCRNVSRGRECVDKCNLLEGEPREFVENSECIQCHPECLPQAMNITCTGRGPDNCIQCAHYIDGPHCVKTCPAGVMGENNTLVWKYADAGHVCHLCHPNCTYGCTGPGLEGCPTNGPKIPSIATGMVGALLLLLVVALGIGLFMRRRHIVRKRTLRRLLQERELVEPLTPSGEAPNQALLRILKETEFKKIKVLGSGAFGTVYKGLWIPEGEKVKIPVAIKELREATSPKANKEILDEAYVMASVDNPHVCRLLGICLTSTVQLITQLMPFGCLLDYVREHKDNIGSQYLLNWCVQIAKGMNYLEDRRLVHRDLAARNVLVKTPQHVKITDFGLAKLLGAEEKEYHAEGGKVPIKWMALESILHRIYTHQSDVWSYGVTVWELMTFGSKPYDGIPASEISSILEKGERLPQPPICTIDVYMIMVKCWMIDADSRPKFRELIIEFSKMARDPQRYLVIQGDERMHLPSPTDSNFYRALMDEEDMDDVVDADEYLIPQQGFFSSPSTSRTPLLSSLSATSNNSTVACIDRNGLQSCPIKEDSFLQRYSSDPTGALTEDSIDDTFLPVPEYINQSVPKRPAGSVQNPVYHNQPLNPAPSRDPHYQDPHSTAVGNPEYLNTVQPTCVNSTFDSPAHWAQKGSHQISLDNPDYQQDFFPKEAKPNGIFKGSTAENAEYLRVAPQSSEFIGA

As for `O=C(NCCCCCNC(=O)/C(Cc1ccccc1)=N/O)OCc1ccccc1`, the composite z-score in test [1] is -0.263; in test [2], -0.314; in [3], -0.603; in test [5], 0.0434; in [6] it was -0.201; in test [7], 0.445. Further, the values for the composite z-score in test [8], in [9] and in [10] were 0.206, 0.229 and -0.182, respectively. Also, the z-score in test [4] is -1.54 (inactive).
For the molecule `COc1cc2c(cc1O)C(C)N(Cc1ccc([N+](=O)[O-])o1)CC2` (stereo not given), the composite z-score in test [1] is 1.38; in [2], 0.749; in test [3], 0.879; in [5], 0.675; in test [6] it was 0.899; in [7], -0.459. The composite z-score in test [8] was 0.574; in test [9], -0.0673; in test [10], 1.31. Further, the z-score in test [4] is 0.286 (inactive).
As for `Cc1ccc(S[C@]2(C(=O)NCC(F)(F)F)CC(=O)N(Cc3ccccc3)[C@@H]2c2ccc(CO)cc2I)cc1`, the composite z-score was 1.37 in test [1]; 0.307 in test [2]; 0.264 in test [3]; -0.376 in [5]; -0.342 in test [6]; -0.592 in test [7]. Moreover, the composite z-score in test [8] is -0.507; in [9] it was -0.813; in test [10] it was 0.548. In addition, the z-score in test [4] is -0.432 (inactive).
As for `CCOC(=O)C[C@H]1[C@H](OC(=O)c2cc3ccccc3oc2=O)[C@@H](NC(=O)Cc2ccc(OC)cc2)c2cc(OCCCO)ccc2N1C(=O)c1ccc2ccccc2n1`, the composite z-score was 0.195 in [1]; 0.0588 in [2]; -0.335 in [3]; 1.28 in test [5]; 0.372 in test [6]; 0.409 in test [7]. In addition, the composite z-score in test [8] is 0.889; in test [9], 0.578; in [10], 0.155. For the same molecule, in test [4], the z-score is 0.126 (inactive).
Take `COc1ccc([Si](C)(C)[C@@H]2[C@@H](CC(=O)N(CCO)Cc3ccccc3)O[C@]3(C(=O)N(c4ccccc4)c4ccccc43)[C@H]2C)cc1`: the composite z-score is 0.908 in test [1]; -0.262 in test [2]; -0.426 in [3]; 0.766 in [5]; 0.629 in [6]; 0.954 in test [7]. The composite z-score in test [8] came to 1.21; in test [9] it was 0.95; in test [10], 0.872. Besides, in [4], the z-score is -2.14 (inactive).
In the case of `CO[C@H]1O[C@H](CO)[C@@H](OC(=O)Nc2ccc3c(c2)OCO3)[C@H](OC(=O)c2cc3ccccc3[nH]2)[C@H]1OC(=O)c1cc2ccccc2[nH]1`, the composite z-score in [1] is 0.787; in [2] it was -0.0268; in test [3], -0.161; in test [5], 0.247; in test [6], -0.0406; in [7], -0.194. Moreover, the composite z-score in test [8] worked out at 0.238; in [9], 0.283; in [10], 1.46. In addition, the z-score in test [4] was -1.87 (inactive).
Consider `CCOC(=O)C[C@H]1[C@H](OC(=O)c2ccc(C(=O)c3ccccc3)cc2)[C@@H](NC(=O)Cc2ccc(OC)cc2)c2cc(OCCCO)ccc2N1C(=O)c1ccccc1`, for which the composite z-score is -0.186 in test [1]; 0.0467 in [2]; 0.521 in [3]; 0.281 in test [5]; -0.0732 in test [6]; 0.12 in test [7]. The composite z-score is -0.0059 in test [8], 0.0251 in [9] and 0.643 in test [10]. In [4], the z-score is -0.449 (inactive).
`C[N+](C)(C)CCCCCCNC(=O)[C@H]1C[C@H]2C(=O)N[C@@H](Cc3ccccc3)C(=O)N2[C@H]1c1ccc(O)cc1`: the composite z-score in test [1] is 1.27; in test [2], -0.265; in [3], -0.534; in test [5], 0.98; in test [6] it was 0.637; in test [7], 0.192. The results for the composite z-score in test [8], in [9] and in test [10] were 0.894, 0.834 and 0.445, respectively. For the same molecule, the z-score in [4] is -0.0288 (inactive).
As for `COC1OC[C@]2(C)[C@H]3C4=C(CN2C(=O)OC(C)(C)C)[C@H](C)C(CO)C(CO)C4CC[C@@H]13` (stereo not given in full), the composite z-score in [1] was determined as 0.422; in test [2], 1.39; in test [3], 1.52; in test [5] it was 0.513; in test [6], 1.18; in [7], 0.0188. In addition, the composite z-score in test [8] is 0.823; in test [9] it was -0.362; in [10], 1.17. In addition, the z-score in test [4] was 2.09 (inactive).
With `C=C(COC)C(=O)CC[C@@H](OC(=O)c1cccnc1)c1ccc(OCCO)cc1`, the composite z-score in test [1] is 0.872; in test [2], 0.131; in [3] it was 0.423; in [5], 1.55; in [6] it was 0.328; in [7], 0.338. For the same molecule, the figures for the composite z-score in [8], in [9] and in test [10] were 0.847, 0.922 and 1.26, respectively. In addition, the z-score in test [4] is -0.853 (inactive).
On to `[N-]=[N+]=Nc1ccccc1[C@H]1OC(c2ccc(OCCCO)cc2)=N[C@@]1(CCS(=O)(=O)c1ccccc1)C(=O)NCCN1CCOCC1`, for which the composite z-score in test [1] was 1.35; in [2], -0.135; in [3], 0.775; in test [5], 1.41; in test [6], 1.21; in [7], 0.131. Further, the composite z-score was 1.19 in [8], 0.248 in test [9] and 0.903 in [10]. For the same molecule, the z-score in [4] was -0.0945 (inactive).
Regarding `CCOC(=O)C1=CC[C@@H](c2cccc(Cl)c2)N(S(=O)(=O)c2ccc(C)cc2)C1`, the composite z-score was determined as 0.925 in test [1]; 0.419 in test [2]; 0.877 in [3]; 0.674 in test [5]; 0.0076 in [6]; 0.101 in test [7]. In addition, the composite z-score in test [8] was -0.0034; in [9] it was 0.0677; in test [10], 0.539. Also, the z-score in test [4] was -2.03 (inactive).
As for `COCCCNC(=O)[C@@]1(Cc2ccccc2N=[N+]=[N-])N=C(c2ccc(OCCCO)cc2)O[C@H]1c1ccccc1`, the composite z-score in test [1] is 1.55; in [2], 0.231; in [3], 1.01; in test [5], 0.911; in test [6], 1.28; in [7], -0.338. The composite z-score stood at 0.402 in [8], 0.157 in test [9] and 1.14 in [10]. For the same molecule, the z-score in test [4] is 0.181 (inactive).
With `C=C(C(=O)CC[C@@H](OC(C)=O)c1ccc(CO)o1)C(C)C`, the composite z-score in [1] is -0.78; in [2] it was -0.418; in test [3] it was -0.298; in [5] it was 0.826; in test [6], 0.482; in [7] it was -0.289. The composite z-score in [8] was determined as 1.39; in [9], 0.536; in test [10] it was 1.41. Also, in test [4], the z-score was 0.993 (inactive).
